About 79,000 compounds went through this panel and 15% of them were active in at least one assay; those are over-represented in the sample as a whole. The source made the active and inactive calls. Cut-off read from the data, not from the text of the source: active = growth inhibition above about 70%; inactive = the rest.
Key:
[1] = NCI Yeast Anticancer Drug Screen. Data for the mec2-1 strain (AID 157); settings: S. cerevisiae mec2-1 strain, active compounds read high
Summary of the method: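 Compounds were applied to mec2-1 yeast cells. Their growth was then compared with that of vehicle-treated cultures to give growth inhibition.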

[2] = NCI Yeast Anticancer Drug Screen. Data for the rad14 strain (AID 159);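 note: 0% = growth of vehicle-treated control cultures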; settings: S. cerevisiae rad14 strain growth inhibition, active compounds read high
Summary of the method: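 Yeast cells carrying a defined DNA-repair defect were exposed to compounds, and growth inhibition was calculated relative to vehicle-treated control cultures.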

[3] = NCI Yeast Anticancer Drug Screen. Data for the sgs1 mgt1 strain (AID 161);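 note: 0% = growth of cultures given vehicle only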; settings: S. cerevisiae sgs1 mgt1 strain, active compounds read high
Summary of the method: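 Percent growth inhibition was derived by comparing compound-exposed mutant yeast with vehicle-exposed cultures. The strain carries alterations in DNA damage repair.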

[4] = NCI Yeast Anticancer Drug Screen. Data for the CLN2oe strain (AID 163);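 note: 0% = growth of vehicle-only control cultures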; settings: S. cerevisiae CLN2oe strain, active compounds read high
Summary of the method: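 Cells of an engineered yeast line with disturbed cell-cycle regulation are treated with compound. Inhibition of growth is then calculated relative to the vehicle-treated reference.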

[5] = NCI Yeast Anticancer Drug Screen. Data for the cln2 rad14 strain (AID 165);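 note: 0% = growth equal to vehicle treated cultures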; settings: S. cerevisiae cln2 rad14 strain, active compounds read high
Summary of the method: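 Strain: cln2 rad14 yeast, altered in cell cycle control and DNA damage repair. Read-out: growth inhibition vs vehicle.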

[6] = NCI Yeast Anticancer Drug Screen. Data for the bub3 strain (AID 167); settings: S. cerevisiae bub3 mutant strain, active compounds read high
Summary of the method: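 Compounds were applied to a genetically altered yeast strain carrying a cell-cycle control defect. Growth inhibition was scored against vehicle-treated controls.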

[7] = NCI Yeast Anticancer Drug Screen. Data for the wt2 strain (AID 169);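 note: 0% = growth of vehicle-treated yeast cultures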; settings: S. cerevisiae wt2 strain growth inhibition, active compounds read high
Summary of the method: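 Growth of compound-treated yeast is measured and expressed as inhibition relative to vehicle-only controls.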

[8] = NCI Yeast Anticancer Drug Screen. Data for the mlh1 strain (AID 171);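 note: 0% = growth of vehicle-treated control cultures of the same strain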; settings: S. cerevisiae mlh1 strain growth inhibition, active compounds read high
Summary of the method: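 Test agents were incubated with yeast bearing a defined DNA damage repair or cell cycle control alteration; values are growth inhibition normalised to vehicle-treated cultures.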

[9] = NCI Yeast Anticancer Drug Screen. Data for the sgs1 strain (AID 173);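 note: 0% = growth of vehicle-only control cultures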; settings: S. cerevisiae sgs1 mutant, active compounds read high
Summary of the method: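 Strain with an altered DNA repair or cell cycle pathway exposed to compound. Growth then measured. Value = inhibition versus vehicle control.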

[10] = NCI Yeast Anticancer Drug Screen. Data for the mlh1 rad18 strain (AID 175); settings: S. cerevisiae mlh1 rad18 strain growth inhibition, active compounds read high
Summary of the method: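 A repair-deficient yeast strain is exposed to test compound, and growth is scored relative to vehicle-treated controls.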

[11] = NCI Yeast Anticancer Drug Screen. Data for the rad18 strain (AID 177); settings: S. cerevisiae rad18 mutant growth inhibition, active compounds read high
Summary of the method: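 DNA-repair-defective yeast; compound treatment; growth inhibition scored against vehicle.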

[12] = NCI Yeast Anticancer Drug Screen. Data for the rad52 strain (AID 147);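 note: 0% = growth of vehicle-treated control cultures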; settings: S. cerevisiae rad52 mutant growth inhibition, active compounds read high
Summary of the method: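 Growth of repair-deficient yeast cells was compared between compound-treated and vehicle-treated cultures to give percent inhibition.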

[13] = NCI Yeast Anticancer Drug Screen. Data for the wt1 strain (AID 149);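 note: 0% = growth of vehicle-treated wt1 cultures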; settings: S. cerevisiae wt1 strain (SPY 50644) growth inhibition, active compounds read high
Summary of the method: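 Yeast wt1 strain exposed to compounds; growth inhibition measured relative to vehicle-treated controls.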

[14] = NCI Yeast Anticancer Drug Screen. Data for the rad50EPP+ strain (AID 151);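 note: 0% = growth of vehicle-treated control cultures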; settings: S. cerevisiae rad50 mutant strain, active compounds read high
Summary of the method: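 Measured: growth inhibition of rad50EPP+ yeast. Reference: vehicle-treated controls. Screen uses strains with defined genetic alterations in DNA damage repair or cell cycle control.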

[15] = NCI Yeast Anticancer Drug Screen. Data for the mgt1 strain (AID 153); settings: S. cerevisiae mgt1 mutant growth inhibition, active compounds read high
Summary of the method: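 Compounds were applied to mgt1 mutant yeast, and growth was then compared against vehicle-treated control cultures to give percent inhibition.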

[16] = NCI Yeast Anticancer Drug Screen. Data for the rad50 strain (AID 155);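 note: 0% = growth of vehicle-only cultures of the same strain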; settings: S. cerevisiae rad50 strain growth inhibition, active compounds read high
Summary of the method: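 Yeast carrying a defined DNA repair defect were exposed to test compounds, and growth was compared with vehicle-treated controls to give percent inhibition.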

[17] = at 5.0 µM (retest, dose inferred, filed as 0.5)
[18] = at 50.0 µM (retest, dose inferred, filed as 5.0)

Measured: growth inhibition

CN(Cc1cnc2nc(N)nc(N)c2n1)c1ccc(C(=O)N[C@@H](CCC(=O)O)C(=O)O)cc1
inactive: [1]; [17] 14% | [1]; at 11.0 µM 17% | [2]; at 1.2 µM -1% | [2]; at 3.7 µM -5% | [2]; at 11.0 µM -7% | [2]; at 33.0 µM 14% | [3]; [17] -3% | [3]; [18] 64% | [4]; at 1.2 µM 0% | [4]; at 3.7 µM 0% | [4]; at 11.0 µM -7% | [4]; at 33.0 µM -16% | [4]; at 100.0 µM 20% | [5]; [17] -1% | [5]; [18] 22% | [5]; at 50.0 µM -6.4% | [6]; at 1.2 µM 2% | [6]; at 3.7 µM -1% | [6]; [17] -7% | [6]; at 11.0 µM -7% | [6]; at 33.0 µM -4% | [6]; [18] 63% | [6]; at 100.0 µM 40% | [7]; at 1.2 µM -3% | [7]; at 3.7 µM -4% | [7]; at 11.0 µM -4% | [7]; at 33.0 µM 12% | [7]; at 100.0 µM 47% | [8]; at 1.2 µM -1% | [8]; at 3.7 µM -4% | [8]; at 11.0 µM -5% | [8]; at 33.0 µM 7% | [8]; at 100.0 µM 35% | [9]; at 1.2 µM -2% | [9]; at 3.7 µM -3% | [9]; at 11.0 µM 3% | [9]; at 33.0 µM 27% | [9]; at 100.0 µM 63% | [10]; [17] -2% | [10]; [18] 58% | [11]; at 1.2 µM -2% | [11]; at 3.7 µM 0% | [11]; at 11.0 µM 4% | [11]; at 33.0 µM 30%
active: [1]; at 33.0 µM 88% | [1]; [18] 94% | [1]; at 50.0 µM 97.9% | [1]; at 100.0 µM 96% | [2]; at 100.0 µM 72% | [3]; at 50.0 µM 82.5% | [6]; at 50.0 µM 90.5% | [10]; at 50.0 µM 87.8% | [11]; at 100.0 µM 80%

C/C(=N/NC(=S)N1CCCCCC1)c1cccc(/C(C)=N\NC(=S)N2CCCCCC2)n1
active: [12]; at 33.0 µM 73% | [12]; at 100.0 µM 71% | [13]; at 33.0 µM 82% | [13]; at 100.0 µM 81% | [15]; at 33.0 µM 80% | [16]; at 33.0 µM 79% | [16]; [18] 93% | [16]; at 50.0 µM 90.8% | [16]; at 100.0 µM 73% | [1]; at 33.0 µM 81% | [1]; [18] 92% | [1]; at 50.0 µM 91% | [1]; at 100.0 µM 83% | [2]; at 33.0 µM 71% | [2]; at 100.0 µM 76% | [3]; [18] 93% | [3]; at 50.0 µM 92.8% | [5]; [18] 91% | [5]; at 50.0 µM 93.2% | [6]; [18] 92% | [6]; at 50.0 µM 92% | [8]; at 33.0 µM 76% | [8]; at 100.0 µM 71% | [9]; at 100.0 µM 73% | [10]; [18] 91% | [10]; at 50.0 µM 90.3% | [11]; at 100.0 µM 70%
inactive: [12]; at 1.2 µM 19% | [12]; at 3.7 µM 25% | [12]; at 11.0 µM 54% | [13]; at 1.2 µM 17% | [13]; at 3.7 µM 34% | [13]; at 11.0 µM 60% | [14]; at 1.2 µM 0% | [14]; at 3.7 µM -1% | [14]; at 11.0 µM -27% | [14]; at 33.0 µM -48% | [14]; at 100.0 µM -39% | [15]; at 1.2 µM 23% | [15]; at 3.7 µM 35% | [15]; at 11.0 µM 52% | [15]; at 100.0 µM 69% | [16]; at 1.2 µM 38% | [16]; at 3.7 µM 42% | [16]; [17] 42% | [16]; at 11.0 µM 62% | [1]; at 1.2 µM 22% | [1]; at 3.7 µM 31% | [1]; [17] 31% | [1]; at 11.0 µM 51% | [2]; at 1.2 µM 6% | [2]; at 3.7 µM 14% | [2]; at 11.0 µM 40% | [3]; [17] 43% | [4]; at 1.2 µM -4% | [4]; at 3.7 µM -4% | [4]; at 11.0 µM -6% | [4]; at 33.0 µM -5% | [4]; at 100.0 µM 23% | [5]; [17] 9% | [6]; at 1.2 µM -4% | [6]; at 3.7 µM -3% | [6]; [17] 58% | [6]; at 11.0 µM -4% | [6]; at 33.0 µM 7% | [6]; at 100.0 µM 15% | [7]; at 1.2 µM -1% | [7]; at 3.7 µM -6% | [7]; at 11.0 µM -1% | [7]; at 33.0 µM 8% | [7]; at 100.0 µM 32% | [8]; at 1.2 µM -2% | [8]; at 3.7 µM -9% | [8]; at 11.0 µM 51% | [9]; at 1.2 µM 21% | [9]; at 3.7 µM 15% | [9]; at 11.0 µM 41% | [9]; at 33.0 µM 66% | [10]; [17] 59% | [11]; at 1.2 µM 10% | [11]; at 3.7 µM 26% | [11]; at 11.0 µM 46% | [11]; at 33.0 µM 67%

Reference: PubChem BioAssay (NCI)
